GALK inh: qHTS Assay for Inhibitors of Human Galactokinase (GALK). P51570. Potency, µM (titrated, usually from 57.5 µM), most hits filed as inhibitors. Purified GALK, Kinase-Glo residual ATP luminescence. 270,000 tested, 0.007% active. AID 1868, 2009
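Quantitative HTS: GALK 5 nM, ATP 35 uM, galactose 100 uM, 1 h room temperature, then luciferase-based ATP detection.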
USP2a inh: qHTS Assay for Inhibitors of Ubiquitin-specific Protease USP2a Using CHOP2 as the Reporter; Potency, µM (highest dose often 38.3 µM), most hits filed as inhibitors; AID 463254, 2010; Ubiquitin carboxyl-terminal hydrolase 2 (Homo sapiens), O75604; USP2 core, Ub-CHOP2 coupled fluorogenic reporter, 485/531; 330,000 tested, 0.01% active
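USP2 core (10nM final) preincubated 30min RT with compound in 20mM Tris-HCl pH 8.0, 2mM CaCl2, 2mM beta-mercaptoethanol, 0.05% CHAPS; 25nM Ub-CHOP2 plus 25nM reporter substrate added, fluorescence (Ex485/Em531) read after 60min.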
D1 PAM: Potentiators of Human D1 Dopamine Receptor: qHTS; D(1A) dopamine receptor (Homo sapiens), P21728; HEK293 TREx D1 cells, calcium flux, dopamine EC20 potentiation; potentiation, % at 10 µM; 360,000 tested, 0.036% active; AID 504651, 2011; in the data active means potentiation above about 30%
Target sequence (P21728 whole entry, looked up): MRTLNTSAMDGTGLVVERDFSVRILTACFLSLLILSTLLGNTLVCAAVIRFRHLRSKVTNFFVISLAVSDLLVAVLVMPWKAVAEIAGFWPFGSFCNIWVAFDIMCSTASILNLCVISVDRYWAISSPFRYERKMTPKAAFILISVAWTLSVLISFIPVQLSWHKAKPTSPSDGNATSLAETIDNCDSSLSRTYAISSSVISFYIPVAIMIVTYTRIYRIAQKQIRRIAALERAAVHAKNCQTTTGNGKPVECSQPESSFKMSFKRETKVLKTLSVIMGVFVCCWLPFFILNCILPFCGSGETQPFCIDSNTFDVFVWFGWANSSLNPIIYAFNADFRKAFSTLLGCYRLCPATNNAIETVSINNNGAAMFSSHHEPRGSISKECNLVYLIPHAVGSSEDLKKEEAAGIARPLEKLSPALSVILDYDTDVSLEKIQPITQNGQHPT
D1 antag: Antagonist of Human D 1 Dopamine Receptor: qHTS; D(1A) dopamine receptor (Homo sapiens), P21728; HEK293 TREx D1 cells, calcium flux, dopamine EC80; active compounds read low; activity change, negative = inhibition, % at 10 µM; 360,000 tested, 3.2% active; AID 504652, 2011; in the data active means activity change below about -30%
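Allosteric or orthosteric antagonism assessed as attenuation of the calcium response to EC80 dopamine, added 180 s after compound, in induced HEK293 Trex D1 cells loaded with no-wash calcium dye.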
Eya2 inh: qHTS Assay for Inhibitors of the Phosphatase Activity of Eya2 | AID 488837, 2010 | Potency, µM (series often up to 76.9 µM), hits mostly inhibitors | Protein phosphatase EYA2 (Homo sapiens), O00167 | recombinant Eya2, OMFP fluorescence dephosphorylation (OMFP is methylfluorescein phosphate) | 330,000 tested, 0.006% active
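Eya2 protein (added as 0.2 uM solution) was preincubated with compound for 10 min at ambient temperature in 50 mM HEPES pH 7.5, 50 mM NaCl, 5 uM MgCl2, 0.05% BSA, 1 mM DTT. OMFP (added at 50 uM) then reacted 10 min; fluorescence read at 485/525 nm.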
D1 agonist: Allosteric Agonists of the Human D1 Dopamine Receptor: qHTS | D(1A) dopamine receptor (Homo sapiens), P21728 | HEK293 T-REx D1 cells, calcium flux, agonist mode | activation, % at 2 µM | 360,000 tested, 1% active | AID 504660, 2011; in the data active means activation above about 30%
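Inducible HEK293 T-REx D1 cells, force-coupled to calcium signalling, were plated at 4000 cells/well with tetracycline and held overnight at 30 C. After no-wash calcium dye loading, compound-evoked calcium rise over 180 s flagged agonists.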
Each line names hits and unclear results; the compound was inactive in the other large screens. Shown are actives, neighbours in structure and some others; about 3.9% of the full set was active somewhere. Unless noted, the call rests on the fitted dose curve; in most records, active means well fitted inhibition curve with a large enough effect; inconclusive means small, poorly fitted or top-dose-only effect, or effect the other way; inactive means flat fitted curve, though single readings scatter.

O=S(=O)(NCCc1ccccc1)c1ccc(N2CCCCS2(=O)=O)cc1	none (no result: GALK inh, USP2a inh, Eya2 inh)
Cc1ccc(SCC(=O)OCC(=O)N(C)CC(=O)Nc2ccc(F)cc2)cc1C	D1 agonist 53 (no result: GALK inh)
CCCNC(=O)N1[C@H](c2cccs2)[C@@H](C)C(=O)[C@@H](C)[C@@H]1c1cccs1	none (no result: GALK inh, USP2a inh, Eya2 inh)
Cc1ccc(CNC(=O)c2ccccc2NC(=O)c2nsc3ccccc23)cc1	none (no result: GALK inh, USP2a inh, Eya2 inh)
CC(Oc1ccc(Br)cc1)C(=O)Nc1ccc(S(=O)(=O)N(C)C2CCN(C)CC2)cc1 (configuration not stated)	D1 antag -52, D1 agonist 126 (no result: GALK inh)
CCOC(=O)Cc1cc(=O)[nH]c(/N=C(\N)Nc2ccc(C)cc2C)n1	D1 antag -38
CCCOc1ccccc1N/C(=N/c1nc(C)cc(C)n1)NC(=O)Nc1ccc(Cl)cc1	D1 antag -50
COC(=O)c1ccc(CSc2nc3c([nH]c4ccccc43)c(=O)n2-c2cccc(Cl)c2)o1	none (no result: GALK inh, USP2a inh, Eya2 inh)
CCCOc1ccccc1C(=O)Nc1ccc(S(=O)(=O)N2CCN(C)CC2)cc1	D1 antag -49
CC(=O)C(N=Nc1ccccc1)(Sc1nnc(-c2ccccc2)n1-c1ccccc1)C(C)=O	D1 antag -32
COc1ccccc1OCC(O)Cn1c(=N)n(Cc2ccccc2)c2ccccc21 (configuration not stated)	D1 antag -61.5, D1 agonist 47.3
O=c1cc2nc(-c3ccccc3)nc(SCc3cccc(Br)c3)n2[nH]1	none (no result: GALK inh, USP2a inh, Eya2 inh)
CN1CCN(CCNC(=O)Nc2ccccc2C(F)(F)F)CC1	none
Cc1cccc(CSc2ncc(CO)n2Cc2ccc(F)cc2)c1	none (no result: GALK inh, USP2a inh, Eya2 inh)
Cc1ccccc1CS(=O)(=O)CCC(=O)NCCN1CCN(c2cccc(Cl)c2)CC1	D1 antag -32
CC(Oc1ccccc1)C(=O)OCC(=O)Nc1sccc1C(N)=O (configuration not stated)	D1 antag -34 (no result: GALK inh)
CN(C)/C=C(\C#N)C(=O)c1cccc(Oc2ccc(Br)cc2)c1	none
c1ccc(CCNc2ccnc3cc4ccccc4cc23)cc1	D1 antag -82, D1 agonist 34
Cc1ccc(OC(C)C(=O)Nc2ccncc2)cc1C (configuration not stated)	D1 antag -32.2
COC(=O)c1c(-c2ccc(Cl)cc2)noc1N1CCN(c2ccc(OC)cc2)CC1	none (no result: GALK inh, USP2a inh, Eya2 inh)
COc1ccc(C2=CC(=O)C[C@H](c3ccc(OC)cc3)C2)cc1	D1 antag -37 (no result: GALK inh)
Clc1cnc(N/N=C/c2ccncc2)c(Cl)c1	none
CC(C)Nc1ccc(-c2nc(-c3ccco3)no2)cc1[N+](=O)[O-]	none (no result: GALK inh, USP2a inh, Eya2 inh)
COc1cc(F)c(S(=O)(=O)N2CCN(S(=O)(=O)c3ccc4c(c3)OCCO4)CC2)c(F)c1	none (no result: GALK inh, USP2a inh, Eya2 inh)
COc1ccc(/C=N/NC(=O)c2nc(-c3ccccc3)n(-c3ccccc3)n2)cc1	none
CNC(=O)CSc1nnc(-c2cccc(S(=O)(=O)N3CCOCC3)c2)n1-c1ccc(F)cc1	none
CC(C)CCC(CCNCc1ccccn1)c1ccc2c(c1)OCO2 (configuration not stated)	D1 agonist 30
COc1ccc([S+](=O)([O-])N2CCN([S+](=O)([O-])c3ccc4c(c3)OCCO4)CC2)c(OC)c1	none (no result: GALK inh, USP2a inh, Eya2 inh)
CC1CCc2sc(C(=O)NC3CCN(Cc4ccccc4)CC3)cc2C1 (configuration not stated)	D1 agonist 37 (no result: GALK inh, D1 PAM)
O=C(Nc1cc(S(=O)(=O)N2CCCCC2)ccc1Cl)c1ccccc1NS(=O)(=O)c1ccc(F)cc1	D1 antag -33.0
CN(C(=O)COC(=O)CSc1ccc([N+](=O)[O-])cc1)c1ccccc1	D1 antag -47 (no result: GALK inh, D1 PAM)
CCOc1ccc2c(c1)c(=O)c(C(=O)c1ccc3c(c1)OCO3)cn2Cc1cccc(F)c1	none (no result: GALK inh, USP2a inh, Eya2 inh)
COC(=O)c1ccccc1NC(=O)[C@H]1O[C@@H]2OC(C)(C)O[C@@H]2[C@H]2OC(C)(C)O[C@H]21	none (no result: GALK inh, USP2a inh, Eya2 inh)
O=C(Nc1cccc(C(=O)Nc2ccc(S(=O)(=O)O)c3cc(S(=O)(=O)O)cc(S(=O)(=O)O)c23)c1)Nc1cccc(C(=O)Nc2ccc(S(=O)(=O)O)c3cc(S(=O)(=O)O)cc(S(=O)(=O)O)c23)c1	none (no result: GALK inh, USP2a inh, D1 PAM, D1 antag, D1 agonist)
Cc1ccc(NS(=O)(=O)c2cccc(C(=O)NCCCn3ccnc3)c2)cc1	none (no result: GALK inh)
CC12CCC(C(=O)N(CC(=O)O)C1=O)C2(C)C (configuration not stated)	D1 antag -52
Cc1cccc(OCC(=O)Nc2c(C)ccc3nsnc23)c1C	none (no result: GALK inh, USP2a inh, Eya2 inh)
CC(=O)OCc1ccccc1Sc1ccccc1C(=O)NCc1ccccc1	D1 antag -44.7
O=[N+]([O-])c1ccccc1OCC(O)CN1CCN(CC(O)COc2ccccc2[N+](=O)[O-])CC1 (configuration not stated)	D1 antag -46
Cc1cc(Cl)ccc1OCc1cc(=O)n2c3c(sc2n1)CCCC3	D1 antag -31 (no result: GALK inh, USP2a inh, Eya2 inh)
CCOc1c(Cl)cc(CNc2ccc(N3CCCC3)cc2)cc1OC	none
O=C(Cn1ccc2cc(S(=O)(=O)N3CCCCCC3)ccc21)NCCc1ccc(Cl)cc1	none (no result: GALK inh, USP2a inh, Eya2 inh)
CSc1ccc(CNC(=O)Cn2nc(N3CCN(c4ccccc4)CC3)ccc2=O)cc1	none (no result: GALK inh, USP2a inh, Eya2 inh)
CN1CCN(c2oc(COc3ccc(-c4ccccc4)cc3)nc2C#N)CC1	D1 antag -35
CC1(c2cccc(Br)c2)NC(=O)N(CC(=O)Nc2ccc(F)cc2)C1=O (configuration not stated)	D1 antag -31
CCc1ccccc1NC(=O)Nc1ccc2snnc2c1	D1 agonist 33 (no result: GALK inh, USP2a inh, Eya2 inh)
COc1ccc(Nc2nc(NCc3ccco3)nc(N/N=C/c3ccccc3F)n2)cc1	D1 antag -42
CCn1c(C)c(C)c2cc(C(=O)NCCc3ccco3)ccc21	none
CC1CCC(NC(=O)c2ccc3c(c2)N(Cc2cccc(Cl)c2)C(=O)c2ccccc2S3=O)CC1 (configuration not stated)	none (no result: GALK inh, USP2a inh, Eya2 inh)
